B2AR arrestin: agonists driving beta-arrestin recruitment to human beta2-adrenergic receptor | P07550 | AID 492947 | Potency, µM (doses to about 46.1 µM), inactives show at the highest dose activation, hits mostly activators | actives 0.02% (n = 330,000) | beta-arrestin recruitment to beta2AR, cell-based reporter;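 further: potency means the concentration at half of the fitted maximal effect; 0% = DMSO controls and full agonism = EC100 isoproterenol or metaproterenol; nearly all actives have a fitted effect of over 65% in size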
CtBP-E1A blk: blocks the CtBP interaction with E1A | AlphaScreen GST-E1A/His-CtBP binding, 1536-well; active compounds read low | actives 0.49% (n = 340,000) | AID 651724 | activity change, % (no concentration beside the values); in the data active means activity change below about -65%; inconclusive means mostly about -30% to -63%
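Homogeneous bead-based format: GST-tagged E1A captured on glutathione donor beads, His-tagged CtBP on nickel acceptor beads; compounds precede bead addition by 2 h at 37 °C.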
Six1-Eya2 inh: Six1/Eya2 interaction inhibition; AlphaScreen GST-Six1/His-Eya2 binding, biochemical; active compounds read low; activity change, % (no concentration beside the values); actives 0.56% (n = 360,000); in the data active means activity change below about -65%; inconclusive means mostly about -30% to -63%
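AlphaScreen luminescence read after one hour at 37 °C in darkness. Pin-transferred compounds met GST-Six1 and His-Eya2 protein (5X stock 250 nM/500 nM) plus glutathione donor and Ni-chelate acceptor beads (5X, 50 ug/mL).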
Eya2 phos inh: Eya2 (human) phosphatase inhibition; recombinant Eya2, OMFP fluorescence dephosphorylation (OMFP is methylfluorescein phosphate); Potency, µM (highest dose often 76.9 µM), for the others: top-dose activity, negative = inhibition, most hits filed as inhibitors; O00167; actives 0.006% (n = 330,000); AID 488837; further: potency means the concentration at half of the fitted maximal effect
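Eya2 (0.2 uM) preincubated 10 min at ambient with compound, then OMFP substrate added at 50 uM; 10 min reaction in 50 mM HEPES pH 7.5, 50 mM NaCl, 5 uM MgCl2, 0.05% BSA, 1 mM DTT. Fluorescence read at Ex 485/Em 525 nm.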
L3MBTL1 block: L3MBTL1 (human) inhibition; Q9Y468; AID 485360; AlphaScreen L3MBTL1–H3K9me1 peptide binding; actives 0.66% (n = 230,000); Potency, µM (doses to about 57.1 µM), inactives show top-dose activity, negative = inhibition, hits mostly inhibitors; further: potency means the concentration at half of the fitted maximal effect; nearly all actives have a fitted effect of over 60% in size
Target sequence (Q9Y468 whole entry, looked up): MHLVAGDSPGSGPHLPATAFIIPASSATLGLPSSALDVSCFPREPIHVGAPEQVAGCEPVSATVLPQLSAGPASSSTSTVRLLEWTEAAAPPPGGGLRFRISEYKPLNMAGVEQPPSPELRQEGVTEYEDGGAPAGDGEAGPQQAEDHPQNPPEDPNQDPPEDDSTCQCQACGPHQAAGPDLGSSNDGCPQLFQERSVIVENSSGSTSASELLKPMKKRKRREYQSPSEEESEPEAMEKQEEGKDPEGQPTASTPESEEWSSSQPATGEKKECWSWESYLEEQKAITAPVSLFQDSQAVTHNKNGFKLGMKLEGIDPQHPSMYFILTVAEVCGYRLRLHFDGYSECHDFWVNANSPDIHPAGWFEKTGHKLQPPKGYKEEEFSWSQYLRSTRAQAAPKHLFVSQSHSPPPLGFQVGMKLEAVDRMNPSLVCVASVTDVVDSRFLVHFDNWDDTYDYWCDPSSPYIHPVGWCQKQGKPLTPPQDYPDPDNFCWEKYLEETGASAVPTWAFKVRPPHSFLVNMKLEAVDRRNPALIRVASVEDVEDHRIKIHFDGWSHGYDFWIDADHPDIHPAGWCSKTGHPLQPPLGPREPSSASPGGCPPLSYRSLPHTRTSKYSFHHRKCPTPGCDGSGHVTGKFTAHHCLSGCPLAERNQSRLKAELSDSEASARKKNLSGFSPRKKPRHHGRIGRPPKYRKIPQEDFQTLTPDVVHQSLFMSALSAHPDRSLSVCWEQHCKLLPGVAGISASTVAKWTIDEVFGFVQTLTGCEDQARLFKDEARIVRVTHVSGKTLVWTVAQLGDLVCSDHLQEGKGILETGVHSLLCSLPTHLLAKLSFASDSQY
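L3MBTL1 (50 nM) pre-complexed 30 min with biotinylated H3(1-15)K9me1 peptide (75 nM), then compounds added for 30 min at room temperature; AlphaScreen streptavidin donor/nickel chelate acceptor beads (10 ug/mL final) read after 30 min dark incubation.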
* hit, by the source's call; ? = inconclusive; . = no result given. Compounds with a hit are over-represented: about 0.9% of the library has one in this group of screens. Unless noted, the call rests on the fitted dose curve; in most records, active means well fitted curve in the direction sought with a large enough effect; inconclusive means small, poorly fitted or top-dose-only effect, or another doubt; inactive means no such curve, though single readings can be large; an effect the other way counts as inactive or inconclusive. Unless noted, on the % scale 0 is the no-effect control and ±100 the full control effect.

SMILES	B2AR arrestin	CtBP-E1A blk	Six1-Eya2 inh	Eya2 phos inh	L3MBTL1 block
Cc1cccc(C(=S)N2CCOCC2)n1	0%	1	-2	3%	4%
CCc1cc2c(=O)[nH]c(-c3ccccn3)nc2s1	?	3	-92*	3%	?
CCOC(=O)C(Oc1ccc2c(-c3ccccc3)cc(=O)oc2c1C)c1ccccc1 (stereo unspecified)	-1%	12	1	-2%	4%
Cc1cc(NC(=O)COC(=O)C2=NN(c3ccccc3)C(=O)CC2)c([N+](=O)[O-])cc1C	0%	.	-9	5%	-2%
N[C@H](C(=O)O)[C@H](Cc1ccccc1)C(=O)O	.	.	.	0%	.
O=C1CCc2cc(S(=O)(=O)Nc3ccc(F)cc3)ccc2N1	0%	-4	-3	-22%	1%
O=C(CN1CCOCC1)N/N=C/c1ccc(C(=O)O)cc1	0%	13	5	-2%	.
CC1=NN(C(N)=S)C(=O)C1N=Nc1ccc([N+](=O)[O-])cc1 (stereo unspecified)	7.1µM*	?	-5	-3%	.
O=C(CNC(=O)c1ccncc1)N/N=C/c1ccc(Br)cc1	-1%	.	10	6%	2%
O=C(COc1ccccc1[N+](=O)[O-])NNC(=O)Nc1cccc2ccccc12	-1%	.	2	-17%	-4%
COc1ccc(OC)c(NC(=O)c2cccc(Cn3cc(Br)c([N+](=O)[O-])n3)c2)c1	6%	-26	-21	6%	-8%
Cc1cc(C)c2c(n1)sc1c(O)cc(=O)[nH]c12	0%	-15	-71*	8%	?
O=C(CNC(=O)c1ccncc1)N/N=C/c1cc(Br)ccc1O	-2%	-66*	?	0%	12%
CN1CCC(C(=O)C(=O)O)C1=O (stereo unspecified)	.	-24	16	.	.
COc1ccccc1C(=O)NNC(=S)NC(=O)c1cccs1	0%	.	.	3%	.
Cc1c(CC(=O)N[C@@H](C)C(=O)O)c(=O)oc2cc3occ(-c4ccccc4)c3cc12	0%	.	-69*	11%	.
O=[N+]([O-])c1ccc(O)c(/C=N/NC2=NS(=O)(=O)c3ccccc32)c1	0%	-70*	-70*	-20%	?
Cc1noc(NS(=O)(=O)c2ccc(N/C=C\C(=O)c3ccc4c(c3)OCO4)cc2)c1C	0%	-75*	-68*	-7%	-5%
CC1(Cc2ccccc2Cl)C(=O)Nc2ccc(OC(F)(F)F)cc21 (stereo unspecified)	.	4	8	.	.
O=C(Oc1ccc(Br)cc1C(=S)N1CCOCC1)c1ccc([N+](=O)[O-])cc1[N+](=O)[O-]	-1%	?	-94*	6%	.
COc1ccc(/C=N/NC(=O)c2ccncc2)cc1Cn1nc([N+](=O)[O-])c(Br)c1C	0%	?	-69*	-9%	14%
Cc1noc(NS(=O)(=O)c2ccc(N/C=C\C(=O)c3ccc(Br)cc3)cc2)c1C	0%	.	-22	7%	-18%
O=C(C[n+]1ccccc1)N/N=C/c1cc(Br)cc(Br)c1O	0%	6	-89*	14%	.
Cc1noc(C)c1COC(=O)c1ccc(F)c(S(=O)(=O)N2CCOCC2)c1	-1%	2	4	-6%	8%
O=C(Oc1c(Cl)cc(Cl)c2cccnc12)c1cccc([N+](=O)[O-])c1	4%	-98*	-88*	-4%	?
SMILES	B2AR arrestin	CtBP-E1A blk	Six1-Eya2 inh	Eya2 phos inh	L3MBTL1 block
O=C(N/N=C/c1c(Cl)nc2ccccn2c1=O)c1cccnc1	0%	-14	-69*	1%	15%
COc1ccc(C2=NN(c3nc(-c4ccccc4)c(CC(=O)O)s3)C(c3ccco3)C2)cc1 (stereo unspecified)	0%	0	-5	10%	32µM*
COc1ccc2c(c1)-c1c(ssc1=S)C(C)(C)N2S(=O)(=O)c1ccc(C)cc1	-1%	-5	?	-5%	?
C=CCN1C=C/C(=C\C=C(C#N)C#N)c2ccccc21	5%	-79*	?	-19%	?
O=C(NNc1c2ccccc2nc2ccccc12)c1ccc(O)cc1O	-1%	-84*	-84*	-23%	?
Cc1ccc[n+](CC(=O)Nc2c(Cl)cc(Cl)cc2Cl)c1	0%	0	-5	7%	5%
COC(=O)C1=C(C)N(Cc2ccccc2)C(=NCC2CC2)N[C@H]1c1ccc(Br)cc1	0%	.	.	-9%	.
CN(Cc1ccccc1)C(=O)c1ccc(Nc2nc(C(N)Cc3ccccc3)cs2)nc1 (stereo unspecified)	.	?	-24	.	.
O=C(O)C1CCN(C(=O)COc2ccc(Br)cc2)CC1	0%	0	8	3%	11%
O=C(O)c1cc(O)c2c(c1)[C@@H]([C@H]1c3cc(C(=O)O)cc(O)c3C(=O)c3c(O[C@@H]4O[C@H](CO)[C@@H](O)[C@H](O)[C@H]4O)cccc31)c1cccc(OC3O[C@H](CO)[C@@H](O)[C@H](O)[C@H]3O)c1C2=O (stereo partly specified)	0%	-29	-82*	-33%	0.16µM*
Cc1cc(C)n(-c2nc(NC(C)(C)C)nc(NC(C)(C)C)n2)n1	?	-5	-1	0%	-4%
CC(=O)N1c2ccc(S(=O)(=O)N3CCC(C(=O)Nc4cccc(Cl)c4)CC3)cc2CC1C (stereo unspecified)	0%	.	29	3%	.
CC(C)n1cc(/C=N/NC(=O)COc2cccc3cccnc23)c2ccccc21	0%	-2	-16	-12%	8%
C=C[C@@H]1c2cc(C)ccc2N(S(=O)(=O)c2ccc(C)cc2)[C@H](c2ccccc2)C1(C#N)S(=O)(=O)c1ccccc1 (stereo partly specified)	0%	-8	-8	-27%	-6%
Cc1ccc2cc(C3C(C#N)=C(N)Oc4c3ccc3cccnc43)c(=O)[nH]c2c1 (stereo unspecified)	0%	-94*	-72*	13%	29%
O=C(Nc1nc(-c2ccccn2)cs1)c1cccc(-n2cnnn2)c1	0%	.	-92*	7%	?
CCN(CC)c1ccc(/C=N/N2CCN(c3ccccc3OC)CC2)cc1	0%	-21	-67*	-13%	-14%
O=C(N/N=C/c1cccc2cccnc12)c1ccccc1O	-1%	.	-92*	5%	6.3µM*
CC(=O)N(Cc1ccccc1)c1c(N)nc(N)[nH]c1=O	.	0	5	.	.
COc1cccc(/C=N/NC(=O)COc2cccc3cccnc23)c1O	0%	-80*	?	0%	9%
CN(C)c1ccc(C(c2ccc(N(C)C)cc2)C(O)c2ccccc2)cc1 (stereo unspecified)	.	-2	-65*	.	.
CCOC(=O)C1=C(C)N=c2s/c(=C/c3ccco3)c(=O)n2C1c1cccc(OC)c1 (stereo unspecified)	0%	-13	-22	11%	?
O=C(Nc1ccc(Br)cc1)c1ccc(Br)c(S(=O)(=O)Nc2cccnc2)c1	4%	-66*	?	8%	0%
NC(N)=N/N=C/c1cc([N+](=O)[O-])ccc1O	0%	-29	-20	0%	-3%
N#Cc1c(N)nc(SC2CCCCC2=O)c(C#N)c1-c1ccco1 (stereo unspecified)	.	?	-66*	.	.
Cc1cccc(N=Nc2ccc(O)c3ncccc23)c1	0%	-79*	-84*	-3%	20µM*
CC(C)C[C@H]1CN([C@@H](CC(C)C)CN2CCCC2CN2C(=S)NC[C@@H]2Cc2ccccc2)C(=S)N1CCc1ccccc1 (stereo partly specified)	.	1	-5	.	.

High-throughput results (PubChem)
